Assay in all cases: DAPPL (digital affinity profiling via proximity ligation, sequencing); 10 mM Tris-HCl pH 7.5, 50 mM NaCl, 1 mM DTT, 4% glycerol, room temperature, 30 min; GST-TFs on glutathione beads, 16-mer random dsDNA library, 0.1% formaldehyde crosslink after washing; high values mean tight binding
One assay addresses T1, FEV (Homo sapiens, UniProt Q99581 1-238).
T1 sequence: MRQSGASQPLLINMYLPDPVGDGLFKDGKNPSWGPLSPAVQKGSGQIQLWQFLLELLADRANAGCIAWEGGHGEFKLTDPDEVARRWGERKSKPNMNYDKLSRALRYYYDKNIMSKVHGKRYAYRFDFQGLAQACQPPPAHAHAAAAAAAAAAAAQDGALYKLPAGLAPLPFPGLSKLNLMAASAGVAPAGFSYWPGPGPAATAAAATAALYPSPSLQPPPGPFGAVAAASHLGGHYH
The following applies: protein: recombinant; tags: N-terminal GST; dsDNA, one strand shown. The essentials: (§1)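 Binding signal is given per hexamer as its read frequency for a factor divided by its frequency in the tag-only sample. GST-fused human transcription factors were expressed in yeast, captured on glutathione beads, barcoded with DNA and pooled with that sample, then incubated with 200 nmole of a 16-mer random double-stranded DNA library in Tris/NaCl/DTT/glycerol buffer for 30 min at room temperature. The pools were then washed, crosslinked, proximity-ligated, amplified by PCR and sequenced on an Illumina NextSeq500.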

For the next assay, the target named is ETV5 (Homo sapiens, UniProt P41161 1-510). The conditions noted are these: protein: recombinant; tags: N-terminal GST; dsDNA, one strand shown. The procedure, abridged:
as §1

The target in a further assay is HSF1 (Homo sapiens, UniProt Q00613 1-529). The conditions noted are these: protein: recombinant; tags: N-terminal GST; chain copies: 3; dsDNA, one strand shown. The essentials: as §1
The next assay concerns the target ELF4 (Homo sapiens, UniProt Q99607 1-663). The following applies: protein: recombinant; tags: N-terminal GST; dsDNA, one strand shown. The procedure, abridged:
as §1

The target of the next assay is T2, ELK4 (Homo sapiens, UniProt P28324-2 1-405).
T2 sequence: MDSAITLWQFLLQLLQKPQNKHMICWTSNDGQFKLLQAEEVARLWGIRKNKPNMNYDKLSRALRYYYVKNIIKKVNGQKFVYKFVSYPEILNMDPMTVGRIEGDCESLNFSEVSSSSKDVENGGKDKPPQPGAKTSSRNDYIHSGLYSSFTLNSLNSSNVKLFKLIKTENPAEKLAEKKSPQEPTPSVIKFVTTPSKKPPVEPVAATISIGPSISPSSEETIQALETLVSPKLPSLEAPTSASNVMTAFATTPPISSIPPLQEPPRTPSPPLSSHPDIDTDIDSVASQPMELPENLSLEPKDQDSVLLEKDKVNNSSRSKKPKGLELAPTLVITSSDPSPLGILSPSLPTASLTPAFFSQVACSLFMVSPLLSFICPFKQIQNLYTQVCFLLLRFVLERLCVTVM
The following applies: protein: recombinant; tags: N-terminal GST; dsDNA, one strand shown. The essentials:
as §1

A further assay deals with CRX (Homo sapiens, UniProt O43186 1-299). The following applies: protein: recombinant; tags: N-terminal GST; dsDNA, one strand shown. The essentials: as §1
Another assay addresses ETV1 (Homo sapiens, UniProt P50549 1-477). The following applies: protein: recombinant; tags: N-terminal GST; dsDNA, one strand shown. The procedure, abridged: as §1
For another assay, the target named is T3, ETV2 (Homo sapiens, UniProt O00321 1-342).
T3 sequence: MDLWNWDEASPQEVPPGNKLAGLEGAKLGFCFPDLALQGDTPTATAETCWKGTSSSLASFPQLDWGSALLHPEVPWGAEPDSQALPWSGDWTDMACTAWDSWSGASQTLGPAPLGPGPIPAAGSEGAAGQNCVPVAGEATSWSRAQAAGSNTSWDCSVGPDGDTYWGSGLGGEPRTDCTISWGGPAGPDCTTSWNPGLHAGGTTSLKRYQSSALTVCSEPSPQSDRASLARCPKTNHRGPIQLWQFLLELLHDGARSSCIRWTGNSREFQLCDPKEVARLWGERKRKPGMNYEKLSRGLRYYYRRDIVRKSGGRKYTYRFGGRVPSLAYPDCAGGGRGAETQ
The following applies: protein: recombinant; tags: N-terminal GST; dsDNA, one strand shown. The procedure, abridged: as §1

A further assay addresses T4, ELF3 (Homo sapiens, UniProt P78545 1-371).
T4 sequence: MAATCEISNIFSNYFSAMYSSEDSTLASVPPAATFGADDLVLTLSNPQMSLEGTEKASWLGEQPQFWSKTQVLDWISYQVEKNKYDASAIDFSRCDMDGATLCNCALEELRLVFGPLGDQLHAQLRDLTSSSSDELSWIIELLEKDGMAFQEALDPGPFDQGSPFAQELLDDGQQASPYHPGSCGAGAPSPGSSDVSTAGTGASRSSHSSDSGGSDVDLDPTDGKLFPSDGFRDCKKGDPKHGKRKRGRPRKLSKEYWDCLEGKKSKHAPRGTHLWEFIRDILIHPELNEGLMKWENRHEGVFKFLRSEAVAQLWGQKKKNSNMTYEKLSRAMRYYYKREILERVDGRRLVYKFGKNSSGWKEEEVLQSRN
The following applies: protein: recombinant; tags: N-terminal GST; dsDNA, one strand shown. The procedure, abridged:
as §1

Sequence of CRX (O43186 whole entry): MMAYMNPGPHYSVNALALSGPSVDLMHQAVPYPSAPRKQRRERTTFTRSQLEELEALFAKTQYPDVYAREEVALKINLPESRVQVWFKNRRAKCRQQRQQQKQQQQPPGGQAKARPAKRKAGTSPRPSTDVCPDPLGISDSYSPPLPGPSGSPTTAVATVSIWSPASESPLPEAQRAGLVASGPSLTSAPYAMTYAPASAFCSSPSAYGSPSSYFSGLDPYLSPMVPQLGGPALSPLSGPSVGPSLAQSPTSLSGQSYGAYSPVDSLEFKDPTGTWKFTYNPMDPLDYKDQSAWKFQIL
Sequence of ETV1 (P50549 whole entry): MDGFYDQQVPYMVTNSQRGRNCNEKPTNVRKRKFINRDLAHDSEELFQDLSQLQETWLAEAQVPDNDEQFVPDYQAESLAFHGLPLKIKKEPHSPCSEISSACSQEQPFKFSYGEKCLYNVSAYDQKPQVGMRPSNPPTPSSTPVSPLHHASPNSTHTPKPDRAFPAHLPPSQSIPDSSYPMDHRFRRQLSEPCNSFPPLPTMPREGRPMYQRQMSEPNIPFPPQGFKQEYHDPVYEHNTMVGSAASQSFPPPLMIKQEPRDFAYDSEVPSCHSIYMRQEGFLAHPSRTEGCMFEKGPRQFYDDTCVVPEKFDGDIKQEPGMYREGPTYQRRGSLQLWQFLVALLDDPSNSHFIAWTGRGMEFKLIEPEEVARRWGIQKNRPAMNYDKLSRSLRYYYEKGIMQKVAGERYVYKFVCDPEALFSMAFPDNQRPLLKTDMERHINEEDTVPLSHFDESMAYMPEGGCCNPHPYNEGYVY
Sequence of ELF4 (Q99607 whole entry): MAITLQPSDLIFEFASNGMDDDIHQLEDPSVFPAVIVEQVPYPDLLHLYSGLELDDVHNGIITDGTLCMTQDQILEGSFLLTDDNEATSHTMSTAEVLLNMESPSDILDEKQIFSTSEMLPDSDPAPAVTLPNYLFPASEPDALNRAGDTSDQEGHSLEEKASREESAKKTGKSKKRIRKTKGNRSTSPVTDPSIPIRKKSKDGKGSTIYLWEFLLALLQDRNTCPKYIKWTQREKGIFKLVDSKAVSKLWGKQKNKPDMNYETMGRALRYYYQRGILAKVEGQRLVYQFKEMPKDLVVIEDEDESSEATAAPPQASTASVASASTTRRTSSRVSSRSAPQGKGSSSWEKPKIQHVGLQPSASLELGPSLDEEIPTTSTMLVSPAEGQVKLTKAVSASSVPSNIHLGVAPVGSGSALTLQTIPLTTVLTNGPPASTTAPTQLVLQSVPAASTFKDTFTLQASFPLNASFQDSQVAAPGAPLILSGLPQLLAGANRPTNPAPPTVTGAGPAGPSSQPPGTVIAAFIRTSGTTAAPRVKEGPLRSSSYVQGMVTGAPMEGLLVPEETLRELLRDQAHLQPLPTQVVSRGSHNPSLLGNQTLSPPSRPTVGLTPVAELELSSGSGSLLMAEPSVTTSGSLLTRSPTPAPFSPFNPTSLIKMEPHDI
Sequence of HSF1 (Q00613 whole entry): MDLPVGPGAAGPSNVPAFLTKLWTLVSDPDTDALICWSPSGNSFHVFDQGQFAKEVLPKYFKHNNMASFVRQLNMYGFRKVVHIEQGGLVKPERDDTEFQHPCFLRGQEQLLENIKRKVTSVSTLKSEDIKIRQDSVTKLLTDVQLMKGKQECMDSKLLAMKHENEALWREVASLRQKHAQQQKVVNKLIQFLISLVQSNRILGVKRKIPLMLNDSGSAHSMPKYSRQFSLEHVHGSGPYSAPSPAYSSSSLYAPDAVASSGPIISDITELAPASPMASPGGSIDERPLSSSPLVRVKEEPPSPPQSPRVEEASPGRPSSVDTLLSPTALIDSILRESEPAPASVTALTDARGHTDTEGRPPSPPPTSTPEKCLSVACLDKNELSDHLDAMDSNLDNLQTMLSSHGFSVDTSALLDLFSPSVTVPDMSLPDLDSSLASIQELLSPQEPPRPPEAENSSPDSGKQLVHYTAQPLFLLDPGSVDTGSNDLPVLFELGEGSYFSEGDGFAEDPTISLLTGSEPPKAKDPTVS
Sequence of ETV5 (P41161 whole entry): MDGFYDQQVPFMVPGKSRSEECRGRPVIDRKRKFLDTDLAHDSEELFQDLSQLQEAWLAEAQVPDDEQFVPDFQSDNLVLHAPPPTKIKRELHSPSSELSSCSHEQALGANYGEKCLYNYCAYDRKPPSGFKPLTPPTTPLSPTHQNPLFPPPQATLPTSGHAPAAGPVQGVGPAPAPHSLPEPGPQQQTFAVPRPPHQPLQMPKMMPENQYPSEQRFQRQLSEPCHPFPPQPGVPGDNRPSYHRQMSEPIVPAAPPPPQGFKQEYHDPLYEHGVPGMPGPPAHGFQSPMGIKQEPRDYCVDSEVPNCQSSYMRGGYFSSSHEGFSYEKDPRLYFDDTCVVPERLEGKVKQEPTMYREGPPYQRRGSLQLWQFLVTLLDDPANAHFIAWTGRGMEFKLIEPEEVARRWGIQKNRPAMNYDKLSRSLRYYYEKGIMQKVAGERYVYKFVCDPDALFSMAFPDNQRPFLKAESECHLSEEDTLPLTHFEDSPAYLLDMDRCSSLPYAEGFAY

As for ATCGCA, the binding signal was 1.01 fold enrichment (6-mer frequency, TF over GST control) with FEV; 1 fold enrichment (6-mer frequency, TF over GST control) in the assay with ETV5; 1.03 fold enrichment (6-mer frequency, TF over GST control) with HSF1; 1.12 fold enrichment (6-mer frequency, TF over GST control) in the assay with ELF4; 1.06 fold enrichment (6-mer frequency, TF over GST control) in the assay with ELK4; 1.17 fold enrichment (6-mer frequency, TF over GST control) in the assay with CRX. In addition, in the assay with ETV1, the binding signal was 1.06 fold enrichment (6-mer frequency, TF over GST control).

Take AGATAA: the binding signal is 1.01 fold enrichment (6-mer frequency, TF over GST control) with FEV; 1.01 fold enrichment (6-mer frequency, TF over GST control) with ETV5; 1.68 fold enrichment (6-mer frequency, TF over GST control) in the assay with HSF1; 1.09 fold enrichment (6-mer frequency, TF over GST control) with ELF4; 1.08 fold enrichment (6-mer frequency, TF over GST control) with ELK4; 1.17 fold enrichment (6-mer frequency, TF over GST control) in the assay with ETV2. The binding signal with CRX was 2 fold enrichment (6-mer frequency, TF over GST control); in the assay with ETV1, 1.04 fold enrichment (6-mer frequency, TF over GST control).

On to TCGATG, for which the binding signal was 1.11 fold enrichment (6-mer frequency, TF over GST control) with ETV5; 1.26 fold enrichment (6-mer frequency, TF over GST control) with HSF1; 1.2 fold enrichment (6-mer frequency, TF over GST control) with ELF4; 1.09 fold enrichment (6-mer frequency, TF over GST control) with ELK4; 1.03 fold enrichment (6-mer frequency, TF over GST control) with ETV2; 1.1 fold enrichment (6-mer frequency, TF over GST control) with ELF3. Further, the binding signal with ETV1 is 1.11 fold enrichment (6-mer frequency, TF over GST control).

Take CAAGCA: the binding signal with FEV was 1.13 fold enrichment (6-mer frequency, TF over GST control); with ETV5, 1.17 fold enrichment (6-mer frequency, TF over GST control); with HSF1 it was 1.03 fold enrichment (6-mer frequency, TF over GST control); with ELF4, 1.16 fold enrichment (6-mer frequency, TF over GST control); with ELK4, 1.14 fold enrichment (6-mer frequency, TF over GST control); with ELF3, 1.28 fold enrichment (6-mer frequency, TF over GST control). The binding signal in the assay with ETV1 is 1.1 fold enrichment (6-mer frequency, TF over GST control).

Take TGACTA: the binding signal was 1.01 fold enrichment (6-mer frequency, TF over GST control) with FEV; 1.04 fold enrichment (6-mer frequency, TF over GST control) in the assay with ETV5; 1.04 fold enrichment (6-mer frequency, TF over GST control) with HSF1; 1.09 fold enrichment (6-mer frequency, TF over GST control) with ELF4; 1.06 fold enrichment (6-mer frequency, TF over GST control) in the assay with ELK4; 1.17 fold enrichment (6-mer frequency, TF over GST control) with ETV2. In addition, the binding signal is 1.08 fold enrichment (6-mer frequency, TF over GST control) with ELF3; 1.17 fold enrichment (6-mer frequency, TF over GST control) with CRX; 1.15 fold enrichment (6-mer frequency, TF over GST control) with ETV1.

For GAACCA, the binding signal with ETV5 is 1.02 fold enrichment (6-mer frequency, TF over GST control); in the assay with HSF1, 1.03 fold enrichment (6-mer frequency, TF over GST control); with ELF4 it was 1.02 fold enrichment (6-mer frequency, TF over GST control); with ELK4, 1.06 fold enrichment (6-mer frequency, TF over GST control); with ETV2 it was 1.02 fold enrichment (6-mer frequency, TF over GST control); with ELF3 it was 1.09 fold enrichment (6-mer frequency, TF over GST control). The binding signal in the assay with ETV1 is 1 fold enrichment (6-mer frequency, TF over GST control).

Regarding CGTTCA, the binding signal with FEV is 1.25 fold enrichment (6-mer frequency, TF over GST control); with ETV5, 1.16 fold enrichment (6-mer frequency, TF over GST control); with HSF1, 1.03 fold enrichment (6-mer frequency, TF over GST control); with ELF4 it was 1.17 fold enrichment (6-mer frequency, TF over GST control); with ELK4, 1.14 fold enrichment (6-mer frequency, TF over GST control); with ETV2 it was 1.19 fold enrichment (6-mer frequency, TF over GST control). The binding signal with ELF3 is 1.13 fold enrichment (6-mer frequency, TF over GST control); in the assay with ETV1 it was 1.18 fold enrichment (6-mer frequency, TF over GST control).

With TTGCGC, the binding signal was 1.05 fold enrichment (6-mer frequency, TF over GST control) with FEV; 1.11 fold enrichment (6-mer frequency, TF over GST control) in the assay with ETV5; 1.05 fold enrichment (6-mer frequency, TF over GST control) in the assay with HSF1; 1.06 fold enrichment (6-mer frequency, TF over GST control) in the assay with ELF4; 1.11 fold enrichment (6-mer frequency, TF over GST control) with ETV2; 1.05 fold enrichment (6-mer frequency, TF over GST control) with CRX. Moreover, the binding signal with ETV1 is 1.16 fold enrichment (6-mer frequency, TF over GST control).

The values above are taken from publication PMC7862700, “An all-to-all approach to the identification of sequence-specific readers for epigenetic DNA modifications on cytosine”.
